MEKK2mut PB1 HTS: signal of MEK5 binding to mutant human MEKK2 PB1 domain | bead flow cytometry, Alexa488-MEK5 binding to MEKK2 mutant | AID 1530 | hit rate 0.35% among 290,000 | percent response, % at 10 µM; in the data active = percent response above about 24%, passing the limit was not always enough
dFosB act-1: enhances mouse delta FosB homodimer DNA binding; activation, % at 25 µM; P13346; hit rate 0.99% among 340,000; purified delta FosB, TAMRA-CDK5 oligo fluorescence polarization; percent of positive-control signal above neutral wells;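 active = mean activation above about 17%, with every replicate also reaching it, limit read from the data, passing the limit was not always enough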
DNA FID counter: counter-screen for HCV NS3 helicase inhibitors: DNA intercalator displacement. inhibition, % at 7.9 µM. hit rate 0.17% among 290,000. DNA fluorescent intercalator displacement, fluorescence; in the data active = inhibition above about 37%;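 also: 0% = vehicle and 100% = reference compound; higher means more ethidium bromide displaced from hairpin DNA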
MEKK2 WT-MEK5: raises or lowers MEK5 binding to wildtype human MEKK2 PB1 domain; Q9Y2U5; bead flow cytometry, Alexa488-MEK5 binding to MEKK2 WT; actives lie on both sides; binding response (% of control), % at 10 µM; hit rate 1.1% among 290,000; in the data active = binding response below about 67% or above about 130%
MEKK3 PB1 HTS: raises or lowers MEK5 binding to the human MEKK3 PB1 domain; Q99759; bead-based flow cytometry, Alexa488-MEK5 binding to MEKK3; actives lie on both sides; 0 = blocked by unlabeled MEK5, 100 = vehicle; binding response (% of control), % at 10 µM; hit rate 1.4% among 290,000; AID 1529;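 active = binding response more than 3 SD above or below the average of its plate-row segment, actives on both sides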;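 also: Alexa488 bead fluorescence after subtracting the streptavidin-only scavenger bead signal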
Target sequence (Q99759 whole entry, looked up, the tested form may be a part): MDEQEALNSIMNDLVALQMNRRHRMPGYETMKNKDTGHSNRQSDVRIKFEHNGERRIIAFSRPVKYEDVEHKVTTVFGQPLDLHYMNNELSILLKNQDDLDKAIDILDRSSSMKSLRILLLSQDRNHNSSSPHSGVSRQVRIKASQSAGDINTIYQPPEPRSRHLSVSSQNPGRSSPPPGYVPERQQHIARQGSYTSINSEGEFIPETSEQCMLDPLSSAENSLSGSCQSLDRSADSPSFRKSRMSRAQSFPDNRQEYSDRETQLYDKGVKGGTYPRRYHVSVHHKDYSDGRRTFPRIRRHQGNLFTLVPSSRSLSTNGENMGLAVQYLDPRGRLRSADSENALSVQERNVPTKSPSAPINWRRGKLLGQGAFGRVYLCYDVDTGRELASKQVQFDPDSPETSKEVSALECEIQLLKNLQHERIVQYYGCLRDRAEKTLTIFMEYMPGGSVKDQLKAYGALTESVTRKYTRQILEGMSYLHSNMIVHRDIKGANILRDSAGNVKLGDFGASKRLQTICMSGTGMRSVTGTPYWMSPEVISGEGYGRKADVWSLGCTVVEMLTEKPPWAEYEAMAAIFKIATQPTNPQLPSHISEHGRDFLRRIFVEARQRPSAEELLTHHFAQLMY
dFosB act-2: delta FosB (mouse) homodimer activation. shares compounds with dFosB act-1. purified delta FosB, TAMRA-CDK5 oligo fluorescence polarization; normalised: neutral wells 0, positive control 100. activation, % at 24.9 µM. 2,400 tested, under 10 active;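 active = highest replicate activation at or above 34% and every replicate reaching that threshold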;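 also: higher polarization means more probe DNA bound by delta FosB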
Numbers without * were called inactive; nt = no result shown. The list is not random: actives were taken first. Their share in the collection is about 2.9%.

SMILES	MEKK2mut PB1 HTS	dFosB act-1	DNA FID counter	MEKK2 WT-MEK5	MEKK3 PB1 HTS	dFosB act-2
O=C(COC(=O)CNC(=O)c1sc2ccccc2c1Cl)Nc1c(Cl)cc(Cl)cc1Cl	-1	40*	-2	100	103	8
CCOc1ccc(N=C2NC(=O)C(CC(=O)Nc3ccc(OC)cc3)S2)cc1 (configuration not stated)	1	-1	8	92	103	nt
Cc1sc2ncnc(N3CCC(C(=O)Nc4cc(S(C)(=O)=O)ccc4Cl)CC3)c2c1C	nt	2	nt	nt	nt	nt
Nc1nonc1-n1nnc(C(=O)N/N=C/c2cccc(Cl)c2)c1-c1ccc2c(c1)OCO2	5	72*	-21	112	106	1
O=C(Nc1cccnc1Cl)c1cc(-c2cccc(O)c2)on1	0	55*	-9	103	101	8
CCc1ccc(NC(=O)c2c(C(=O)Nc3ccccc3)sc3nc(C)cc(=O)n23)cc1	-3	35*	-2	96	91	-1
COC(=O)C1CCN(C(=O)[C@H](C)NC(=O)C2CC(=O)N(c3ccc(F)cc3)C2)CC1 (some centres not stated)	1	-1	-11	99	103	nt
COc1cccc(-c2nc(-c3ccccc3)nc(N3CCN(C)CC3)c2C#N)c1	12	-7	9	136	100	nt
CCc1nn(CC(=O)NCCN2CCN(C)CC2)c(=O)c2cc3c(OC)cccc3n12	7	-6	32	98	101	nt
CCOC(=O)C1(C)NC(c2ccco2)C2C(=O)N(C)C(=O)C21 (configuration not stated)	-7	3	5	99	99	nt
COc1ccc(Br)cc1CNC(=O)CN1C(=O)C(c2ccccc2)Oc2cccnc21 (configuration not stated)	0	27*	-57	95	100	1
Cn1c2ccccc2c2cnn(CC(=O)Nc3ccc(F)cc3F)c(=O)c21	12	21*	-2	109	113	3
CC(C)C[C@@H](CN1CCCC1CN1C(=S)NC[C@@H]1Cc1ccc(O)cc1)N1C[C@H](Cc2ccc(O)cc2)N(CC2CCCCC2)C1=S (some centres not stated)	nt	37*	nt	nt	nt	7
CSc1ccc(CNc2nc3ccccc3n3cnnc23)cc1	-6	26*	-1	91	96	4
Cc1cccc(/C=N/NC(=O)c2ccc(NC(=O)c3ccc(F)cc3)cc2)n1	0	-5	-14	102	104	nt
COc1ccc(NC(=O)Cn2nc(C(=O)O)c3ccccc3c2=O)cc1Cl	1	93*	-12	104	100	4
Cc1[nH][nH]c(=O)c1C=NCc1cccs1	-2	0	0	95	95	nt
Cc1ccc2nc(NC(=O)c3ccc4ncsc4c3)sc2c1	14	22*	-3	117	118	-10
Nc1nc(N)c2nc(-c3ccccc3)c(N)nc2n1	2	19*	-4	97	107	0
CC(OC(=O)CCN=C1NS(=O)(=O)c2ccccc21)C(=O)Nc1ccc(F)cc1 (configuration not stated)	nt	-1	nt	nt	nt	nt
Cc1cc(Cl)c2cc3ccccc3cc2n1	4	-4	-3	102	103	nt
COc1ccccc1/C=C/C(=O)NCC(=O)N/N=C/c1cc(Br)ccc1OC	-3	1	-15	95	101	nt
Cn1nc(C(C)(C)C)c([N+](=O)[O-])c1C(=O)NCCO	-3	1	-1	100	95	nt
COc1ccc(C#Cc2ccc3c(=O)c4ccccc4n(C)c3c2)cc1	-5	-6	-17	79	97	nt
Cc1cc(Br)cc(Br)c1OCC(=O)NNC(=O)CCC(=O)NCc1ccccc1	4	25*	-11	102	104	1
SMILES	MEKK2mut PB1 HTS	dFosB act-1	DNA FID counter	MEKK2 WT-MEK5	MEKK3 PB1 HTS	dFosB act-2
CN(C)CCNC(=O)C(=O)c1c(-c2ccccc2)cc2ccccn12	-3	-3	19	99	103	nt
CC(C)Cn1c(/C=C/c2ccco2)nc2ccccc21	3	-1	-31	100	89	nt
CCc1cccc(NC(=O)CC2Oc3ccccc3NC2=O)c1 (configuration not stated)	4	21*	-16	106	105	0
O=C(CCC(=O)NNC(=O)COc1ccc(Br)cc1Br)NCc1ccccc1	-9	34*	2	94	100	3
N/C(Cc1cccc2ccccc12)=N\OC(=O)c1cccs1	0	-6	-1	100	103	nt
CCCCN(CCCNC(=O)Cn1nc(CC)n2c(cc3sc(C)cc32)c1=O)Cc1ccccc1	12	35*	14	111	101	1
COc1cccc(-c2ccc(NC(=O)C3CCCN(CCCn4nc(C)cc4C)C3)cc2)c1 (configuration not stated)	6	27*	22	138	104	6
O=C(CN1C(=O)c2ccccc2C1=O)NCC(=O)OCC(=O)c1ccc(Br)cc1	nt	46*	-5	nt	nt	6
Cc1cc(C)n2nc(C(=O)N/N=C/C=C/c3ccccc3)nc2n1	-2	nt	-16	105	104	nt
O=C(NC1CCCCC1)c1ccc(CNc2nc(=S)[nH]c3ccccc23)cc1	-12	19*	-7	83	98	2
COc1ccc(C(=O)NCc2nnc(SCC(=O)N3CCCc4ccccc43)o2)cc1OC	1	1	-24	103	99	nt
CCOC(=O)c1c(NC(=O)C2=C(C)NC(=S)NC2c2ccc(CC)cc2)sc(C)c1C (configuration not stated)	-4	nt	-20	84	89	nt
C=CCN(C(=O)COc1ccccc1)c1nnc(-c2ccncc2)s1	10	22*	-15	105	105	1
COc1ccc2c(C)cc3nncn3c2c1	-5	-17	0	100	101	nt
O=C1CC(NS(=O)(=O)c2ccc3ccccc3c2)CN1c1ccccc1 (configuration not stated)	nt	-10	nt	nt	nt	nt
Cn1c(=O)c2ncn(CC(=O)NCCOCc3ccccc3Cl)c2n(C)c1=O	-3	9	-8	92	90	nt
CCCNC(=S)Nc1c(C)n(C)n(-c2ccccc2)c1=O	-1	-5	-3	98	99	nt
Cc1nnc2n(CCc3ccccc3)c(=O)c3c4c(sc3n12)CCCC4	nt	nt	-2	nt	nt	nt
CCOC(=O)c1sc(NC(=O)CCc2ccc(OC)cc2)nc1C	-1	25*	-4	97	100	0
O=c1cc(NCc2ccc3c(c2)OCO3)[nH]c(=O)n1-c1ccc(Cl)cc1	8	20*	2	101	98	2
CC(=O)C1(O)CCC2C3CC(C)C4=CC(=O)C=CC4(C)C3(F)C(O)CC21C (configuration not stated)	nt	-1	nt	nt	nt	nt
COc1ccc(C2=CC(=O)C[C@H](c3ccc4c(c3)OCO4)C2)cc1	nt	-7	nt	nt	nt	nt

Assay outcomes as filed in PubChem.
